# In the library only some 22% were active in any assay of this set; here they are far more common.
# CYP2C9 inh – human CYP2C9 inhibition. P11712. CYP2C9 Supersomes, luciferin-H conversion, luminescence. inhibition, % at 5 µM. 96,000 tested, 20% active;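 active means blocking of liver enzyme CYP2C9 beyond about 50% at 5 µM, limit read from the data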
# Target sequence (P11712 whole entry, looked up): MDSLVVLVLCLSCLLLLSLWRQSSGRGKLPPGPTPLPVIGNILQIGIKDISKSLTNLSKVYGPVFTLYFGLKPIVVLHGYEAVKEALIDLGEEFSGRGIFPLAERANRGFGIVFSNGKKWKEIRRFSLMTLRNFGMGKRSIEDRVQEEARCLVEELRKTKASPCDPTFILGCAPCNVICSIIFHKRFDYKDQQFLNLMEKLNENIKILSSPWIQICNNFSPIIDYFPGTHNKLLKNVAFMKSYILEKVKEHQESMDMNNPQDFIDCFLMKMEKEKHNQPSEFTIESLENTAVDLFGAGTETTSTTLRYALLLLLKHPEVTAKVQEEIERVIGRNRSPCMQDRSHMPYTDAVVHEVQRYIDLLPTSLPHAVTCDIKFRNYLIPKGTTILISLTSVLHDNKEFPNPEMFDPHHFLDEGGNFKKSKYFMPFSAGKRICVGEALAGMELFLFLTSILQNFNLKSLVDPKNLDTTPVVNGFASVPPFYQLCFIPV
# CYP2C19 act – activators of human cytochrome P450 2C19; P33261; AID 1025; activation factor at 5 µM; recombinant CYP2C19, luciferin-H EGE luminescence; active compounds read high; 0 = fully inhibited enzyme, 1 = untreated enzyme; 96,000 tested, under 10 active;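 active means activation factor of at least 2 at 5 µM in the primary screen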;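 further: 0 = wells with 2.5 mM tranylcypromine and 1 = vehicle-only wells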
# CYP2C19 inhib – inhibitors of human CYP2C19. CYP2C19 Supersomes, luciferin-H EGE luminescence, 30 min. inhibition, % at 5 µM. 96,000 tested, 21% active;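 active means CYP2C19 inhibition above a set limit at 5 µM in the primary screen, cut at about 50% in these data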;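 further: plate controls were negative control wells for no effect and 2.5 mM tranylcypromine positive control for full effect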
# CYP2C9 act – CYP2C9 (human) activation. P11712. recombinant CYP2C9, luciferin-H conversion, luminescence; active compounds read high; factor 1 = untreated enzyme, 0 = blocked. activation factor at 5 µM. 96,000 tested, 1.4% active. AID 1024;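 active means activation factor of 2 or more for CYP2C9 at a 5 µM dose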;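 further: 0 = sulfaphenazole-blocked wells and 1 = vehicle-only wells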
# Measles CPE – protection of cells from measles virus; Measles virus-infected cells, CPE protection, absorbance; protection (pct of control), % at 4 µM; 140,000 tested, 1.5% active; in the data active means protection mostly above about 24%, no sharp cut-off; inactive means mostly below about 26%
# The depositor's hits bear a star; / = no result shown.
SMILES,CYP2C9 inh,CYP2C19 act,CYP2C19 inhib,CYP2C9 act,Measles CPE
O=C(COc1ccc(S(=O)(=O)NC2CCCCC2)cc1)NCc1cccnc1,29.9,1.1,-9.8,0.7,5.4
CC(C)(C)c1ccc(C(=O)NNC(=O)c2ccc(Cl)cc2)cc1,/,/,/,/,5.8
Cc1ccccc1Cn1nc(C)c(NC(=O)c2noc3c2CCc2ccccc2-3)c1C,78.7*,0.4,57.5*,0.2,16.8
O=C(N/C(=C\c1ccc2c(c1)OCO2)C(=O)N1CCOCC1)c1cccs1,-6.8,1.1,-6.0,1.1,7.2
CCOc1ccc2nc(NC(=O)C3CCCN(S(=O)(=O)c4cccs4)C3)sc2c1 (stereo unspecified),60.5*,0.5,50.5*,0.4,18.7
Cc1nc2c3ccccc3nc(SCC(=O)N3CC(C)CC(C)C3)n2n1 (stereo unspecified),23.1,0.5,54.3*,0.8,5.7
COc1ccc(NC(=O)CCCn2c(=S)[nH]c3ccccc3c2=O)cc1,58.6*,0.9,11.3,0.4,30.1
CN(C)/C=C1/Sc2ccccc2C1=O,3.0,1.1,-8.7,1,2.8
O=c1c(Cl)c(N2CCCCC2)cnn1-c1nc2ccccc2[nH]1,23.5,0.4,62.3*,0.8,15.2
CCOC(=O)C(NC(=O)Nc1ccc(Cl)cn1)(Oc1ccc(F)cc1)C(F)(F)F (stereo unspecified),/,/,/,/,19.5
O=C(C1CC1)n1cc(C(=S)N2CCOCC2)c2ccccc21,23.3,0.6,43.9,0.8,1.8
CC(=O)N1CCc2cc(NS(=O)(=O)c3cccs3)ccc21,89.2*,0.4,61.6*,0.1,3.1
Cc1n[nH]c(=O)nc1NCc1ccc(Cl)cc1,-25.4,1.1,-5.1,1.3,36.3*
Fc1ccccc1CSc1nc2ncc(Br)cc2[nH]1,78.2*,0.1,87.1*,0.2,6.9
O=C1CCc2cc(S(=O)(=O)NC(Cc3ccccc3)C(=O)NC3CCCC3)ccc2N1 (stereo unspecified),15.4,0.9,11.1,0.8,0.6
O=c1c2ccccc2nc(SCc2nnc(-c3ccccc3Br)o2)n1-c1ccccc1,/,/,/,/,29.5
COc1ccc2cc(C(c3nnnn3Cc3ccccc3)N3CCCCCC3)c(=O)[nH]c2c1 (stereo unspecified),70.3*,0.3,69.5*,0.3,/
Cc1cc(C)n(C(=O)c2ccc(S(=O)(=O)N3CCOCC3)cc2)n1,53.1*,1.1,-12.0,0.5,12.3
Cc1nc2nc(-c3ccccc3)cc(=O)n2[nH]1,20.0,0.6,38.9,0.8,11.9
CCn1c(SCC(=O)N2CCc3ccccc32)nc2c(c1=O)SC(C)C2 (stereo unspecified),92.8*,0.8,22.7,0.1,/
COc1ccccc1NC(=O)COC(=O)[C@@H]1CCCN1C(=O)c1cccs1,7.7,0.4,59.1*,0.9,12.6
CON/C=C(\C=Nc1ccc(C(F)(F)F)cc1)c1ncc(C(F)(F)F)cc1Cl,0.1,1.1,-6.2,1,7.2
CC(CCc1ccc(O)cc1)N(C)CCc1ccccc1 (stereo unspecified),-21.2,0.9,7.9,1.2,4.1
O=S(=O)(c1ccccc1)c1ccc(NCc2ccco2)cc1,-60.7,0.3,67.0*,1.6,1.5
Cc1cc(C)n(-c2ccc(C(=O)C(C#N)c3nc4ccccc4n3C)cc2)n1 (stereo unspecified),-2.6,0.7,29.6,1,28.9
SMILES,CYP2C9 inh,CYP2C19 act,CYP2C19 inhib,CYP2C9 act,Measles CPE
O=C(Nc1cccc2c1CCCC2)c1ccco1,-14.1,0.6,40.4,1.1,6.1
NC(=O)CNC(=O)C1CCCc2c1[nH]c1ccc(Cl)cc21 (stereo unspecified),50.1*,0.9,9.8,0.5,5.0
CC1CN(c2cc3nccnc3cc2F)CC(C)O1 (stereo unspecified),1.4,1,-1.8,1,8.0
COC(=O)C1C(C(C)C)N(c2ccccc2)OC1(C)O (stereo unspecified),-1.5,0.4,56.5*,1,0.8
CCOc1ccc(Cn2c(=O)oc3ccc(C)cc32)cc1OC,38.8,0.4,63.7*,0.6,6.9
CCOc1cc(C2C(C(=O)OCC(C)C)=C(C)N=C3SCCC(=O)N32)ccc1OC(C)=O (stereo unspecified),40.1,0.5,51.8*,0.6,11.5
Cc1cc(NC(=O)CSc2nc3sc4c(c3c(=O)n2C)CCCC4)no1,16.4,1,2.5,0.8,33.1*
COc1cccc(C(=O)N(CN2CCCC2=O)c2cc(C)on2)c1,49.7,0.8,17.9,0.5,6.5
Cc1ccc(C)c(N(C)S(=O)(=O)c2cccc3nsnc23)c1,-131.8,0.6,43.6,2.3*,1.7
COc1ccc(C2=CC(c3ccc(C)cc3)n3nnnc3N2)cc1 (stereo unspecified),86.5*,0.3,74.7*,0.1,16.7
COc1ccc(/C=N/NC(=O)c2cccc(NC(=O)c3ccccc3)c2)c(C(=O)O)c1OC,/,/,/,/,5.8
Clc1ccc(-c2n[nH]c3c2CCC3)c(Cl)c1,16.1,0.8,20.1,0.8,4.7
CCOC(=O)c1sc(NC(=O)C(CC)OC(=O)C(CC(C)C)NC(=O)c2ccccc2)nc1C (stereo unspecified),22.1,0.5,54.8*,0.8,17.5
Cc1ccc(S(=O)(=O)N2CCOCC2)cc1NC(=O)COC(=O)CCC(=O)c1cccs1,14.3,0.8,15.6,0.9,22.3
CCCCCC(=O)N1CCN(CCN=CC2=C(O)CC(c3ccc(OC)c(OC)c3)CC2=O)CC1 (stereo unspecified),64.5*,0.6,40.2,0.4,10.6
CCCCCCC(C)NC(=S)Nc1cc(S(=O)(=O)N(C)C)ccc1C (stereo unspecified),/,/,/,/,10.0
CC1CCc2c(sc(NC(=O)c3ccc(-c4ccccc4[N+](=O)[O-])o3)c2C#N)C1 (stereo unspecified),90.7*,0.9,10.8,0.1,2.3
O=C(/C=C/c1ccccc1)NC(NC(=S)Nc1ccc(C(=O)O)cc1)C(Cl)(Cl)Cl (stereo unspecified),/,/,/,/,45.0*
C=C(C)COc1ccc(-c2[nH]ncc2-c2ccc(Br)cc2)c(O)c1,/,/,/,/,8.0
C/C(CCN1CCc2nc(-c3ccccc3)c(-c3ccccc3)cc2C1)=N\OC[C@@H](C)[C@H](OCc1ccccc1)C(C)C,/,/,/,/,5.8
CCOC(=O)C(C)Sc1nc2c(c(=O)[nH]c(=O)n2C)n1CCc1ccccc1 (stereo unspecified),51.5*,0.6,39.9,0.5,3.3
O=C(NCCCn1ccnc1)c1cc(-c2ccc3c(c2)OCO3)on1,45.5,0.3,65.6*,0.5,17.9
COc1ccc(F)cc1S(=O)(=O)N1CCN(Cc2ccc3c(c2)OCO3)CC1,28.5,0.4,55.7*,0.7,4.1
CON1C(=O)CN(C(C)=O)C1c1ccc(Cl)cc1Cl (stereo unspecified),-51.6,0.5,53.9*,1.5,28.8
CC(=O)N1CCN(c2nc(C)nc3sc4c(c23)CCC(C)C4)CC1 (stereo unspecified),86.4*,0.2,83.3*,0.1,6.1
N#CCc1ccc(C(=O)c2ccccc2F)s1,3.9,0.7,25.1,1,10.8
CC(C)c1ccc(N(C(=O)c2csnn2)C(C(=O)NC(C)(C)C)c2ccncc2)cc1 (stereo unspecified),22.8,0.4,59.6*,0.8,3.4
COc1ccc(NCc2nnc(SCC(=O)N3CCCc4ccccc43)n2C)cc1,-8.7,0.8,18.3,1.1,5.1
Nc1ccc(N2CCCCCC2)cc1,22.0,0.4,64.0*,0.8,35.5
COC(=O)c1c(-c2ccc(C)cc2)csc1NC(=O)C1CC=CCC1C(=O)O (stereo unspecified),/,/,/,/,47.2*

# Source: PubChem (several laboratories)
